{"source": "PubChem BioAssay (Tox21)", "note": "Where “and” joins values, the source holds several entries; their conditions need not be identical. Identical values can stand only once. Results filed as inconclusive are left out. Where a call stands in place of a potency, no number is given. The source holds several records for some structures; these can differ, active in one and inactive in another. Calls of active or inactive are those of the source. Calls come from the whole dose curve; as a rule, active = well fitted activation curve with a large enough effect in the repeat runs; inconclusive = weak or mixed curves; inactive = flat fitted curve, though single readings scatter. Potency is the fitted concentration of half-maximal effect."}
{"test": "A CellTox Green Cytotoxicity Assay to monitor cytotoxicity in HepG2 cells - 32 hour (AID 1224883); note: nearly all actives have a fitted effect of over 50% in size", "conditions": "CellTox Green fluorescence; series mostly up to 76.8 µM", "source_text": "National Center for Advancing Translational Sciences [NCATS]\nNIH Chemical Genomics Center [NCGC]\nU.S. Environmental Protection Agency [EPA]\nNational Institutes of Environmental Health Sciences [NIEHS]\nNational Toxicology Program [NTP]\nCell-based models are critical for drug discovery. Determining the natural cytotoxic effects resulting from test compounds is an essential research activity. A CellTox Green Cytotoxicity Assay to monitor cytotoxicity in real time of continues cell culture during 40 hours of the compound treatment was used to screen Tox21 10K library compounds in HepG2 cells. CellTox Green Cytotoxicity Assay is a nonlytic, homogeneous, biofluorescent method to measure cytotoxicity in cell culture after experimental manipulation. The assay system uses a proprietary asymmetric cyanine dye that is excluded from viable cells but preferentially stains the dead cell's DNA. […] Viable cells produce no appreciable increases in fluorescence. Therefore, the fluorescence signal produced by the binding interaction with dead cell DNA is proportional to cytotoxicity.\nThe mixture of HepG2 cell suspension and reagents were dispensed at 600cells/6 ul/well in 1536-well tissue culture treated black solid bottom plates using a Multidrop dispenser. After the assay plates were incubated at a 37 C/5% CO2 incubator for 5 hours, 23 nL of compounds dissolved in DMSO, positive and negative controls was transferred to the assay plate by a pintool work station. The plates were incubated at 37 C for 40 hours. The fluorescence intensity were measured at 0h, 8h, 16h, 24h, 32h and 40h time points using ViewLux plate reader during compound treatment."}
{"smiles": "Cc1ccn2nc(S(=O)(=O)Nc3c(F)cccc3F)nc2n1", "Potency": "inactive"}
{"smiles": "CCOP(=O)(Sc1ccccc1)Sc1ccccc1", "Potency": "inactive"}
{"smiles": "O=c1[nH]c(Cl)c(Cl)cc1Cl", "Potency": "inactive"}
{"smiles": "O=P(Cl)(Cl)Cl", "Potency": "inactive"}
{"smiles": "CC(=O)[O-].CC(=O)[O-].[Co+2]", "Potency": "inactive"}
{"smiles": "CCCC[N+]1(C)CCCC1", "note": "(tested in a mixture with another compound)", "Potency": "inactive"}
{"smiles": "CC(Cl)CCl", "note": "(stereo not given)", "Potency": "inactive"}
{"smiles": "CCC[CH2][Sn]([CH2]CCC)([CH2]CCC)[O][Sn]([CH2]CCC)([CH2]CCC)[CH2]CCC", "Potency": "0.537 µM (active)"}
{"smiles": "Nc1nc(N)nc(Cl)n1", "Potency": "inactive"}
{"smiles": "Cc1ccc(C)c2ccccc12", "Potency": "inactive"}
{"smiles": "CCC[CH2][Sn]([CH2]CCC)([O]C(C)=O)[O]C(C)=O", "Potency": "0.221 µM (active)"}
{"smiles": "CCNS(=O)(=O)C(F)(F)C(F)(F)C(F)(F)C(F)(F)C(F)(F)C(F)(F)C(F)(F)C(F)(F)F", "Potency": "inactive"}
{"smiles": "NC(=O)C(Cl)Cl", "Potency": "inactive"}
{"smiles": "CC1(C)C(C=C(Cl)Cl)C1C(=O)OC(C#N)c1ccc(F)c(Oc2ccccc2)c1", "note": "(stereo not given)", "Potency": "inactive"}
{"smiles": "Cc1ccc2cc3c(ccc4ccccc43)c3c2c1CC3", "Potency": "6.93 µM (active)"}
{"smiles": "CC(C)=CC1C(C(=O)OC(C#N)c2cccc(Oc3ccccc3)c2)C1(C)C", "note": "(stereo not given)", "Potency": "inactive"}
{"smiles": "CCN(CC)C(=S)S", "Potency": "inactive and 6.88 µM (active) and 21.9 µM (active)"}
{"smiles": "CCCCCCCc1ccc(O)cc1", "Potency": "21.9 µM (active)"}
{"smiles": "Oc1ccc(Cl)c(Cl)c1", "Potency": "inactive"}
{"smiles": "CN1CCc2cc3c(cc2C1O)OCO3", "note": "(stereo not given)", "Potency": "inactive"}
{"smiles": "CCCCc1ccccc1", "Potency": "inactive"}
{"smiles": "COCCC#N", "Potency": "inactive"}
{"smiles": "CNC(=O)/C=C(\\C)OP(=O)(OC)OC", "Potency": "inactive"}
{"smiles": "COc1ccc2c(c1OC)C(=O)O[C@@H]2[C@H]1c2cc3c(cc2CCN1C)OCO3", "Potency": "inactive"}
{"smiles": "O.O.O.O.O.O.O=S(=O)([O-])[O-].[Ni+2]", "Potency": "inactive"}
{"smiles": "Clc1ccc(C2(Cn3cncn3)OCCO2)c(Cl)c1", "Potency": "inactive"}
{"smiles": "OCC(Br)CBr", "note": "(stereo not given)", "Potency": "inactive"}
{"smiles": "O=Cc1ccccc1", "Potency": "inactive"}
{"smiles": "CO/N=C(/C1=NOCCO1)c1ccccc1Oc1ncnc(Oc2ccccc2Cl)c1F", "Potency": "inactive"}
{"smiles": "CC(C)NCC(O)c1ccccc1Cl", "note": "(stereo not given)", "Potency": "inactive"}
{"smiles": "Cc1nn(-c2cc(NS(C)(=O)=O)c(Cl)cc2Cl)c(=O)n1C(F)F", "Potency": "inactive"}
{"smiles": "CCCCC/C=C\\C/C=C\\C/C=C\\C/C=C\\CCCC(=O)NCC(=O)O", "Potency": "inactive"}
{"smiles": "CC(=O)C(Cl)C(=O)N(C)C", "note": "(stereo not given)", "Potency": "inactive"}
{"smiles": "CCc1cccc(C)c1N(C(=O)CCl)[C@@H](C)COC", "Potency": "43.6 µM (active)"}
{"smiles": "O=[N+]([O-])c1ccc(CCl)cc1", "Potency": "inactive"}
{"smiles": "Cc1c([N+](=O)[O-])c(C)c([N+](=O)[O-])c(C(C)(C)C)c1[N+](=O)[O-]", "Potency": "inactive"}
{"smiles": "c1cc[n+]2c(c1)-c1cccc[n+]1CC2", "Potency": "inactive"}
{"smiles": "S=C=Nc1ccccc1", "Potency": "inactive"}
{"smiles": "Nc1cc(Cl)ccc1Cl", "Potency": "inactive"}
{"smiles": "CC(C)=CCN1CC[C@@]2(C)c3cc(O)ccc3C[C@@H]1[C@@H]2C", "Potency": "inactive"}
